Hit rate of the full screen: of about 300,000 compounds, about 3,200 (1.1%) were called active. What follows is part of a selection rich in actives, with near analogues and random picks from the rest. Values without a mark were called inactive.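 The calls were made as follows: active = inhibition above the campaign mean inhibition plus 3 SD (cut at about 35% in these data); inactive = the rest.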
What follows are compounds tested against Glutathione S-transferase omega-1 (Homo sapiens) (UniProt P78417) (assay: human GSTO1 enzyme inhibition – biochemical, fluorescence polarization, counter-screen for RBBP9 inhibitor project, primary screen (AID 1974;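 also: 0% = GSTO1-1 with DMSO and 100% = wells lacking GSTO1-1 enzyme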)). Details: recombinant GSTO1, activity-based probe fluorescence polarization; at 5.96 µM; active compounds read high.
Glutathione S-transferase omega-1 (Homo sapiens), sequence (P78417 whole entry, looked up): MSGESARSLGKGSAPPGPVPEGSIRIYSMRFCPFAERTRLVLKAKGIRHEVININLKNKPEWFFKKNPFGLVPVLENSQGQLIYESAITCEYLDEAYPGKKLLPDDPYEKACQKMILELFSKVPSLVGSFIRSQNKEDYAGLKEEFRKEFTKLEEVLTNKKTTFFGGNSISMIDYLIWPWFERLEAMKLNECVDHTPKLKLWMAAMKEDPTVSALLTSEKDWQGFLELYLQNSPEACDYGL

SMILES | inhibition
COc1cc(CC(=O)Nc2nc(-c3ccc(F)c(F)c3)cs2)cc(OC)c1OC | -6.41%
OCC[C@H]1C[C@H](O)[C@@H](O)[C@]2(CCCCO2)O1 | 3.4%
CCCC(=O)N1c2ccccc2NC2=C(C(=O)CCC2)C1c1ccc(F)cc1 (stereo not given) | -0.62%
Cc1c(CC(=O)N2CCN(C(=O)C3COc4ccccc4O3)CC2)c(=O)oc2c(O)c(O)ccc12 (stereo not given) | 45.1% (active)
COc1ccc(CNC(=O)C2(CC3CC(c4ccccc4)=NO3)CCN(C(=O)c3cccc(O)c3)CC2)cc1 (stereo not given) | -2.65%
O=C(NCCCN1CCCC1=O)c1ccc(S(=O)(=O)Nc2ccccc2)cc1 | 0.39%
Cc1ccc(CSCC(=O)N(C)CC(=O)Nc2ccc(C)cc2)cc1 | -11.5%
CC1=CC(C)(C)Nc2ccc(OC(=O)CN3C(=O)C4CCCCC4C3=O)cc21 (stereo not given) | 48.4% (active)
CC1(C)S[C@@H]2[C@H](N=CN3CCCCCC3)C(=O)N2[C@H]1C(=O)O | 1.77%
O=C1c2ccccc2C(=O)c2c1cccc2N1CCN(C/C=C/c2ccccc2)CC1 | 1.48%
Cc1n[nH]c(=O)c2c(NC(=O)CSc3ccccc3F)oc(C)c12 | -2.53%
O=C(Cc1c(Cl)cccc1Cl)NC1CC1 | 3.33%
CC(=O)N(Cc1cc(=O)[nH]c2ccccc12)c1ccc(C)cc1C | -13.1%
COc1ccc(S(=O)(=O)N2CCCCC2)cc1NC(=O)COc1ccccc1 | -8.4%
COc1ccccc1CCC(=O)OCC(=O)N1CCN(S(=O)(=O)c2ccc(C)cc2C)CC1 | 8.7%
COc1ccc(NS(=O)(=O)c2ccc(C)c(C(=O)NNC(=O)c3csc(N4CCOCC4)n3)c2)cc1 | -5.75%
O=C(CCc1[nH]c2ccccc2c1Sc1ccccc1)N(CCO)CCO | 3.25%
COc1ccc(C(CCN(Cc2ccc(OC)c(OC)c2)C(=O)CCl)c2ccccc2)cc1 (stereo not given) | 87% (active)
COc1ccc(CNC(=O)CNC(=O)c2sc3ccccc3c2Cl)cc1OC | -3.56%
COc1ccc(CN(C)C(=O)CC(c2ccccc2)c2ccccc2)cc1 | -5.61%
CCN(CC)CCn1c2c(c(SCC(=O)Nc3nc4ccccc4s3)nc1=O)CCCC2 | -6.43%
O=C(c1nnc(-c2ccc(Cl)cc2)o1)C1CCCC1 | -2.2%
CC(C)(C)n1cnnc1Sc1ccc([N+](=O)[O-])cn1 | 39.1% (active)
COC1(C2=NCCN2)COc2ccccc2O1 (stereo not given) | 10.3%
O=c1[nH]c(=O)c2nc3ccccc3nc2[nH]1 | 5.15%
Cc1ccccc1NC(=O)COc1cccc2c1CCNC2=O | 0.64%
CSc1ccc(NC(=O)/C=C/C(=O)O)cc1 | 0.81%
O=c1oc2ccccc2cc1-c1csc(Nc2ccc(O)cc2)n1 | 5.73%

SMILES | inhibition
Nc1c(-c2ccccc2)nnn1Cc1ccccc1 | 16.3%
Cc1nn(C)c(C)c1NS(=O)(=O)c1ccc(OC(F)(F)F)cc1 | 5.1%
Cc1ccc(S(=O)(=O)Nc2nc3ccccc3nc2N2CCc3ccccc3C2)cc1 | 0.1%
Cc1ccc(SCCSc2ncccn2)cc1 | -0.48%
O=C(c1cc(C(=O)N2CCN(c3ccc(F)cc3)CC2)cc([N+](=O)[O-])c1)N1CCN(c2ccc(F)cc2)CC1 | 2.3%
C[n+]1ccccc1C1CCCC/C1=N\Nc1ccc([N+](=O)[O-])cc1[N+](=O)[O-] (stereo not given) | 45.5% (active)
CC(C)(C)C(=O)COC(=O)c1cc(S(=O)(=O)N2CCCCC2)ccc1N1CCOCC1 | -0.05%
CC1(C)C/C(=N/Nc2ccc([N+](=O)[O-])cc2[N+](=O)[O-])C(C)(C)O1 | -2.6%
COc1ccc(-c2csc(Cc3nc(O)cs3)n2)cc1 | 8.36%
Cc1nn(CC(=O)Nc2nc3ccccc3s2)c(C)c1[N+](=O)[O-] | 11.3%
Cc1ccc(NC(=O)CSc2cccc3cccnc23)c(C)c1 | 14.1%
COCCNC(=O)Nc1ccc2nc(-c3ccco3)c(-c3ccco3)nc2c1 | 69.1% (active)
O=c1[nH]c2ccccc2n2c(-c3ccccc3)nnc12 | 69.1% (active)
O=C(c1ccncc1)N1CCN(S(=O)(=O)c2cc(C(F)(F)F)cc(C(F)(F)F)c2)CC1 | 2.8%
CCOC(=O)c1c(-c2ccccc2)oc2cc(Br)c(O)c(C=O)c12 | 0.6%
CN1C(C(=O)NCc2ccco2)CC2Cn3c(nc4ccccc43)C21 (stereo not given) | 6.49%
COc1ccc2c(c1)C(=O)Nc1cc(Cl)ccc1N2 | 9.43%
COc1cc(/C=C2/C(=O)NN(c3cccc(Cl)c3)C2=O)cc(Br)c1O | -21.9%
COc1ccc(C(=O)Oc2ccc(-c3nnco3)cc2)cc1S(=O)(=O)N1CCOCC1 | 8.84%
CCN(CC(=O)NCc1cccs1)C(=O)c1ccc(OC)c(S(=O)(=O)N2CCOCC2)c1 | 11.9%
COc1ccc(CCNc2cc(N3CCN(C(=O)c4ccccc4OC)CC3)ccc2[N+](=O)[O-])cc1OC | 0.42%
Cn1c(SCC(=O)N/N=C/c2ccc(O)c(O)c2)nc2ccccc21 | 52% (active)
COCCCN(C(=O)CSCc1ccc(C)cc1)c1c(N)n(Cc2ccccc2)c(=O)[nH]c1=O | -12.2%
Cc1nc2c(c(C)nn2-c2ccccc2)c(C)c1C | 15.1%
CCOC(=O)c1cnc2nc(SCc3ccccc3Cl)[nH]n2c1=O | -25.6%
Cc1cccc(N2CCN(c3ccc(NC(=O)/C=C\C(=O)O)cc3)CC2)c1 | 42.2% (active)
COc1ccc(OC)c(Nc2nc(-c3ccc(O)c(O)c3)cs2)c1 | 57.3% (active)

From PubChem BioAssay AID1974 (The Scripps Research Institute Molecular Screening Center, 2009)
